The text below walks through data of PubChem BioAssay.

Each structure is given as a SMILES string.

The subject of this test is Chordin-like protein 2 (CHRDL2). The test is described as follows: compounds binding chordin-like 2 – biochemical, small-molecule microarray, 635 nm fluorescence, primary screen (AID 1126).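 Also: printed compound slides probed with Chrdl2 protein at 4 µg/mL for 1 h at 4 C; score merges 667 nm emission intensity with signal to noise over three replicate slides.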 The settings on record: fluorescence 635 nm, higher = more signal.
`C[C@@H]1ON(c2ccccc2)[C@H](c2ccccc2)[C@H]1C(=O)O`: the composite z-score worked out at 0.204. Compound `C[C@]1(C(=O)O)c2ccccc2C(=O)N(Cc2cc(F)cc(C(F)(F)F)c2)[C@H]1c1ccc(CO)cc1` yielded a composite z-score of 0.447. Consider `COCCOC(=O)N1C(=O)[C@@]2(c3cc(C#CCCO)ccc31)[C@H](c1ccccc1OCCO)N1[C@H](c3ccccc3)[C@H](c3ccccc3)OC(=O)[C@H]1[C@@H]2C(N)=O`, for which the composite z-score is 0.0193. The value for `O=C1[C@H]2C=C(I)[C@H](C[C@@H]2OCCCCCCO)[C@@]12CO2` was 1.24.

Compound `C=CCOC(=O)[C@@H]1[C@H]2C(=O)O[C@H](c3ccccc3)[C@H](c3ccccc3)N2[C@H](c2ccc(OCCOC(=O)[C@H]3C[C@H]4C(=O)N[C@@H](CCCCN(C)C)C(=O)N4[C@H]3c3ccc(O)cc3)cc2)[C@@]12C(=O)Nc1ccc(I)cc12` yielded a composite z-score of 1.1. The value for `O=C(NCc1ccccc1)[C@@H]1c2ccccc2C(=O)N(Cc2cc(C(F)(F)F)cc(C(F)(F)F)c2)[C@H]1c1ccc(CO)cc1` was 0.755; that for `CCCC[C@H]1C[C@@H]1[C@@H]1N(C(C)=O)[C@H](c2cccc(OC)c2)CC12CC2` was -1; that for `CCOC(=O)C1=CCC(c2cc3ccccc3[nH]2)N(CCN2CC(C(=O)OCC)=CCC2c2cc3ccccc3[nH]2)C1` (stereo not given) was 0.106. The value for `C=C(CCCC)/C(=C/C[C@H](OC(C)=O)c1cccc(OCCO)c1)c1cnc2ccccc2c1` was 0.466; that for `CCCN1C(=O)[C@@]2(c3ccc([N+](=O)[O-])cc3)CC(=O)N(CC34CC5CC(CC(C5)C3)C4)[C@@H]2c2ccc(CO)cc21` was -0.229. As for `COc1ccc(C(O)C2C=CC3C(=O)N(c4ccccc4)C(=O)C3N2Nc2ccc(C#N)cc2)cc1OCc1ccccc1` (stereo not given), the figure is -0.333; as for `CC(C)NC(=O)[C@@]1(c2ccc([N+](=O)[O-])cc2)CC(=O)N(CC23CC4CC(CC(C4)C2)C3)[C@@H]1c1ccc(CO)cc1`, 1.21; as for `CC1=C([C@H](O)CCc2ccccc2)[C@H](CO)n2c(=O)n(-c3ccccc3)c(=O)n2C1`, 0.443. `O=C(NC1CC1)[C@@H]1c2ccccc2C(=O)N(Cc2cc(C(F)(F)F)cc(C(F)(F)F)c2)[C@H]1c1ccc(CO)cc1`: the composite z-score is -0.936. As for `COC(=O)[C@@]1(Cc2ccccc2)N=C(c2ccc(OCCCO)cc2)O[C@H]1c1ccccc1CN=[N+]=[N-]`, the figure is -0.111.

Regarding `O=C1c2ccccc2[C@@]2(Cc3ccccc3N(Cc3ccccc3)C2=O)[C@H](c2ccc(CO)cc2)N1Cc1ccccc1Cl`, the composite z-score is -0.688. `CC(C)C[C@H]1NC(=O)C([C@@H](C)OCc2ccccc2)NC(=O)[C@@]23C(=O)N[C@@H](Cc4ccccc4)C2[C@H](C)[C@@]2(C)O[C@H]2C3/C=C/C/C=C\CNC1=O` (stereo not given in full): the composite z-score worked out at 0.736.

`CC(C)=CCCC(C)=CC(O)C1C=CC2C(=O)NC(=O)C2N1Nc1ccc(Cl)cc1Cl` (stereo not given) returned a composite z-score of 0.307. In turn, `CCCCC(=C=CC[C@H](O)c1ccc(CO)o1)CCO` registered a composite z-score of 0.386. The value for `CCOC(=O)C1=CC[C@@H](c2ccccc2)N(S(=O)(=O)c2ccc(C)cc2)[C@H]1c1ccccc1I` was -0.131. As for `[N-]=[N+]=Nc1ccccc1[C@@H]1OC(c2ccc(OCCCO)cc2)=N[C@]1(CCS(=O)(=O)c1ccccc1)C(=O)NCC(O)CO` (stereo not given in full), the figure is -0.165; as for `N#Cc1ccc(NN2C(C(O)C3CC=CCC3)C=CC3C(=O)N(c4ccccc4)C(=O)C32)cc1` (stereo not given), 0.0572. As for `CC(C)C[C@@H]1NC(=O)[C@@]23C(=O)N[C@@H](Cc4ccccc4)C2[C@H](C)[C@@]2(C)O[C@H]2C3/C=C/C/C=C\CNC(=O)CNC1=O` (stereo not given in full), the figure is 0.322.

The compound `COc1ccc([Si](C)(C)[C@H]2[C@H](CC(=O)N3CCC[C@H]3CO)O[C@@]3(C(=O)N(Cc4ccc(N5CCCCC5=O)cc4)c4ccccc43)[C@@H]2C)cc1` came in with a composite z-score of 0.824. The value for `C=CCC(OC(C)=O)[C@@H]1[C@@H](N(Cc2cccc3ccccc23)C(=O)Cc2ccc(OC)cc2)c2cc(OCCCO)ccc2N1C(=O)c1ccc2ccccc2c1` (stereo not given in full) was 0.0839.

`NC(=O)NCC#Cc1ccc2c(c1)[C@]1(C(=O)N2)[C@H](c2ccc(OCCO)cc2)N2[C@H](c3ccccc3)[C@H](c3ccccc3)OC(=O)[C@H]2[C@@H]1C(=O)O`: the composite z-score is -0.736.

For the compound `O=C1O[C@H](c2ccccc2)[C@H](c2ccccc2)N2[C@H]1[C@@H](C(=O)N1CCN(c3ncccn3)CC1)[C@]1(C(=O)Nc3ccc(C#CCCO)cc31)[C@H]2c1ccc(O)cc1`, the composite z-score is 0.0231.

As for `C=C(CCCC)/C(=C/C[C@H](OC(=O)c1ccncc1)c1cccc(OCCO)c1)c1cnc2ccccc2c1`, the composite z-score amounted to 0.51. As for `O=C(N1CCOCC1)[C@@]1(Cc2ccccc2)COC(c2ccc(OCCCO)cc2)=N1`, the figure is -0.354. The value for `C=CCC(OC(C)=O)[C@@H]1[C@@H](N(Cc2ccc(-c3cccc(C(F)(F)F)c3)o2)C(=O)c2ccc(-c3ccccc3)cc2)c2cc(OCCCO)ccc2N1C(=O)c1ccc2ccccc2c1` (stereo not given in full) was 0.0823; that for `[N-]=[N+]=NCc1ccccc1[C@@H]1OC(c2ccc(OCCCO)cc2)=N[C@]1(Cc1ccccc1N=[N+]=[N-])C(=O)NCC(O)CO` (stereo not given in full) was -0.703; that for `CCCNC(=O)[C@@]1(c2ccc([N+](=O)[O-])cc2)CC(=O)N(C(C)C)[C@@H]1c1ccc(CO)cc1` was -1.54. `CC(C)N1C(=O)C[C@@](C(=O)NCCN2CCOCC2)(c2ccc([N+](=O)[O-])cc2)[C@H]1c1ccc(CO)cc1` showed a composite z-score of -1.26. `CCCC[C@H]1OB(O)C[C@H]2C1=C(COc1ccccc1)C[C@H]1C(=O)C=CC(=O)[C@H]12`: the composite z-score was determined as 0.647. As for `CC(C)[Si](C#CCCc1ccccc1)(O[C@H](c1ccccc1)c1cn(Cc2ccccc2)nn1)C(C)C`, the composite z-score came out at 0.721.
